Screening results from PubChem.
CD11b adhes enh: increases human CD11b/CD18 adhesion to fibrinogen. activation, % at 10 µM. P05107+P11215. K562 CD11b/CD18 adhesion to fibrinogen, ATPlite luminescence. 93,000 compounds, 0.07% hits;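 active means 10 µM primary screen giving 50% or more activity, confirmed by 40% or more on retest at that dose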
Target sequence (P05107 whole entry, looked up, other chains not shown): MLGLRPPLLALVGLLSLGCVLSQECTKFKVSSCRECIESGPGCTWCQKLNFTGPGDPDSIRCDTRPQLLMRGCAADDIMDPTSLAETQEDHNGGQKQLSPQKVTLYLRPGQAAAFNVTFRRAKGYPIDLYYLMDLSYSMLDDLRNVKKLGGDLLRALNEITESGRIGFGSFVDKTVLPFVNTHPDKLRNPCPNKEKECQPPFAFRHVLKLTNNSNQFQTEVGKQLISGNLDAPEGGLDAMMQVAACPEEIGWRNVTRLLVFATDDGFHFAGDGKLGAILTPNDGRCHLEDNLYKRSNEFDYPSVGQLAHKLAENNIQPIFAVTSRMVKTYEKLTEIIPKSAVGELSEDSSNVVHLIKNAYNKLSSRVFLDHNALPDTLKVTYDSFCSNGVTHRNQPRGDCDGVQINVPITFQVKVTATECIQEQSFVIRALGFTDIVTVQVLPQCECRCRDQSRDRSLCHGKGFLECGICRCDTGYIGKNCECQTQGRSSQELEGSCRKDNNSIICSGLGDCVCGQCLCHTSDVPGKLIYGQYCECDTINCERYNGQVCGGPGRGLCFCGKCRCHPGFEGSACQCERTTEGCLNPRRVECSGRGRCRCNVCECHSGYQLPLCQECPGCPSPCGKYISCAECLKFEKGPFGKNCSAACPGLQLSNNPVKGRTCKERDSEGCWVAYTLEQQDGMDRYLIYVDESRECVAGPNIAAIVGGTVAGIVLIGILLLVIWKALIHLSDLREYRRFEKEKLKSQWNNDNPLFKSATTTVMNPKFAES
CD11b adhes inh: blocks human CD11b/CD18 adhesion to fibrinogen | P05107+P11215 | K562 CD11b/CD18 adhesion to fibrinogen, ATPlite luminescence; Mn2+ added to activate the integrin | inhibition, % at 10 µM | 93,000 compounds, 0.54% hits | AID 1497;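 active means primary inhibition of 50% or more at 10 µM, then 40% or more on retest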
CYP2C19 activ: cytochrome P450 2C19 (human) activation | recombinant CYP2C19, luciferin-H EGE luminescence; stronger effect = higher value; 0 = fully inhibited enzyme, 1 = untreated enzyme | activation factor at 5 µM | 96,000 tested, under 10 active | AID 1025;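 active means activation factor of at least 2 at 5 µM in the primary screen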
CYP2C19 inhib: inhibitors of human CYP2C19. CYP2C19 Supersomes, luciferin-H EGE luminescence, 30 min. AID 778. inhibition, % at 5 µM. 96,000 compounds, 21% hits. P33261;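 active means CYP2C19 inhibition above a set limit at 5 µM in the primary screen, cut at about 50% in these data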
CYP2C9 inhib: human CYP2C9 inhibition. P11712. CYP2C9 Supersomes, luciferin-H conversion, luminescence. inhibition, % at 5 µM. 96,000 compounds, 20% hits. AID 777;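 active means blocking of liver enzyme CYP2C9 beyond about 50% at 5 µM, limit read from the data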
CYP2C9 activ: activators of human CYP2C9; P11712; recombinant CYP2C9, luciferin-H conversion, luminescence; stronger effect = higher value; factor 1 = untreated enzyme, 0 = blocked; activation factor at 5 µM; 96,000 compounds, 1.4% hits; AID 1024;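 active means activation factor of 2 or more for CYP2C9 at a 5 µM dose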
Of the large screens only hits and unclear results are named; the others gave an inactive call. An excerpt weighted towards active compounds, which were near 28% of everything screened.

O=C(NCc1ccc2c(c1)OCO2)C1CCN(c2ncccn2)CC1	none
c1ccc(-c2cn3c4c(sc3n2)CCCC4)cc1	CYP2C19 inhib 57
CC(Cc1cccs1)NC(=O)Nc1ccc(F)cc1 (centres undefined)	CYP2C19 inhib 86.9
CCOC(=O)CSc1nc2ccccc2n1CC(=O)NC(C)(C)C	none
CCOC(=O)C1=C(O)/C(=C/c2cc(OC)c(OC)c(OC)c2)N=C1C	none
CCn1c(=O)cc(SCC(=O)Nc2cccc(SC)c2)c2ccccc21	none
CCN(CC)S(=O)(=O)c1ccc(Cl)c(C(=O)Nc2nnc(C)s2)c1	CYP2C9 inhib 80
COC(=O)c1ccc(Sc2ccc(Cl)cc2)c(N)c1	none
CCOC(=O)C1CCN(C(=O)COc2cc(C)c(Br)cc2C)CC1	CYP2C19 inhib 91
CCCCS(=O)(=O)/C=C\C1C2C=CC(C2)C1S(=O)(=O)CCCC (centres undefined)	CYP2C19 inhib 76, CYP2C9 inhib 52
CCNc1c(N)c(=O)oc2ccccc12	none
Cc1ccc(S(=O)(=O)N/N=C/C(C)(C)CO)cc1	none
O=C(Nc1cccc(S(=O)(=O)N2CCCCC2)c1)c1ccc2c(=O)n3c(nc2c1)CCCCC3	none (no result: CYP2C19 activ, CYP2C19 inhib, CYP2C9 inhib, CYP2C9 activ)
Cc1ccc(C)c(/C(O)=C2\C(=O)C(=O)N(CCCn3ccnc3)C2c2ccncc2)c1 (centres undefined)	CYP2C9 inhib 53 (no result: CD11b adhes enh, CD11b adhes inh)
CCC1(C)Cc2c(sc3nnn(CC(=O)Nc4ccccc4)c(=O)c23)CO1 (centres undefined)	CYP2C19 inhib 89, CYP2C9 inhib 68
CCOc1ccc(-n2c(SCC(=O)NCc3ccco3)nnc2-c2c[nH]c3ccccc23)cc1	CYP2C9 inhib 60
COc1ccc(S(=O)(=O)N2CCSC2c2ccccc2)cc1 (centres undefined)	CYP2C19 inhib 99
Cc1ccc(C(=O)N/N=C2/NC(=O)CC(C(=O)Nc3ccccc3)S2)cc1 (centres undefined)	none (no result: CYP2C19 activ, CYP2C19 inhib, CYP2C9 inhib, CYP2C9 activ)
COCc1cc(=O)[nH]c(/N=C(\N)Nc2ccccc2C)n1	none
O=C(Nc1ccc2c(c1)OCO2)N1CCN(c2ccccc2Cl)CC1	none
COc1ccc(OC)c(-c2cc(C(=O)Nc3sc4c(c3C#N)CCC(C)C4)c3ccccc3n2)c1 (centres undefined)	CD11b adhes enh 93
COc1ccc(OCC(=O)Nc2ccccc2O)cc1	CYP2C19 inhib 98.7, CYP2C9 inhib 94.8
COc1cccc(C2C3=C(CCCC3=O)Nc3nc(-c4cc(OC)c(OC)c(OC)c4)nn32)c1 (centres undefined)	CYP2C19 inhib 62
CC(C)c1nnc(NC(=O)CN(C)S(=O)(=O)c2ccc3c(c2)OCCO3)s1	none
O=C(CSc1nnnn1-c1ccc2c(c1)OCO2)NCc1ccccc1	CYP2C19 inhib 92
O=C(Cn1nnc(-c2ccncc2)n1)Nc1ccc2c(c1)CCC2	CYP2C19 inhib 91.0, CYP2C9 inhib 75.1
CCN(CC)C(=O)CN(c1ccc(C)cc1)S(=O)(=O)c1ccc(SC)cc1	none (no result: CD11b adhes enh, CD11b adhes inh)
Cc1cccc(NS(=O)(=O)c2cccc3nsnc23)c1	CYP2C19 inhib 76 (no result: CD11b adhes enh, CD11b adhes inh)
Cc1ccccc1N(CC(=O)NCCSC1CCCCC1)S(=O)(=O)c1ccccc1	CYP2C9 inhib 57.6
CCOC(=O)CSc1nc(N)c(C#N)c(-c2ccc(OC)cc2)c1C#N	CYP2C19 inhib 60
Fc1ccc(CSc2nncn2NCc2ccc3c(c2)OCO3)cc1	CYP2C19 inhib 93, CYP2C9 inhib 83
CC(=O)NC1C(=O)Nc2c1cccc2C(F)(F)F (centres undefined)	none
c1ccc(COc2ccc(Nc3ncnc4nc[nH]c34)cc2)cc1	none
Cc1cc(Cl)cc(Cl)c1OCCOc1cccc2cccnc12	none
CCOC(=O)C1CCN(CC(O)COc2ccc(C(C)(C)CC)cc2)CC1 (centres undefined)	none
CCOC(=O)/C(C#N)=C/c1ccc(OCC(=O)Nc2cc(C)ccc2C)c(OC)c1	none
COC(=O)c1cccc(N2C(=O)c3ccccc3S2(=O)=O)c1	none
O=C(Cn1c(=O)n(-c2ccc(F)cc2)c(=O)c2sccc21)c1ccccc1	none (no result: CYP2C19 activ, CYP2C19 inhib, CYP2C9 inhib, CYP2C9 activ)
Fc1cccc(C2CC(c3cccc(Br)c3)Nc3nnnn32)c1 (centres undefined)	CYP2C19 inhib 95, CYP2C9 inhib 95
O=C(O)CC(Cc1ccc(Br)cc1)C(=O)O (centres undefined)	none
CC1CCc2c(sc(NC(=O)CSc3ncnc4c3cnn4-c3ccccc3Cl)c2C#N)C1 (centres undefined)	CYP2C9 inhib 72 (no result: CD11b adhes enh, CD11b adhes inh)
Cc1cc(C(=O)Cn2cncn2)c(C)n1CCc1ccc(F)cc1	CYP2C19 inhib 99, CYP2C9 inhib 67
Cc1ccc2nc(C(=O)O)c(C(=O)O)nc2c1	none
Cc1ccnc(NS(=O)(=O)c2cccc3nsnc23)c1	none
O=C(CSc1nnc(-c2ccc(O)cc2)n1Cc1ccco1)c1ccccc1	CYP2C9 inhib 50
CN1CCN(c2ccccc2NC(=O)c2ccc(OCc3ccccc3)cc2)CC1	none
O=S(=O)(Nc1nccs1)c1ccc(NS(=O)(=O)c2cccs2)cc1	CYP2C9 inhib 90
Cc1nnc(SCc2ccc3c(c2)OCO3)s1	CYP2C19 inhib 69, CYP2C9 inhib 55
CC(C)OC(=O)CSc1nc2ncc(Cl)cc2[nH]1	none
Cc1ccccc1CSc1nc2c(c(=O)[nH]1)CCC2	CYP2C9 inhib 63
S=C(NCc1cccnc1)Nc1ccc(Cl)cc1	none (no result: CD11b adhes enh, CD11b adhes inh)
COc1ccc(OC)c(C2C(C(C)=O)=C(O)C(=O)N2Cc2cccnc2)c1 (centres undefined)	none
CC(Sc1nnc(Cc2cccs2)n1C1CCCCC1)C(=O)NCc1ccco1 (centres undefined)	CYP2C9 inhib 75
COc1ccc(S(=O)(=O)N2CCCC2C(=O)Nc2nnc(-c3cccnc3)s2)cc1 (centres undefined)	CYP2C19 inhib 99
Cc1ccc(S(=O)(=O)Cc2ccc(C(=O)N3CCN(Cc4ccccc4)CC3)o2)cc1	CYP2C9 inhib 92
Cc1nc2ccc(NS(=O)(=O)c3ccc(C)c(C)c3)cc2s1	CYP2C9 inhib 77
O=C(CSc1nnc(-c2cnccn2)n1Cc1ccco1)c1ccc2ccccc2c1	CYP2C9 inhib 54
CCOc1ccc2nc(NS(=O)(=O)c3ccc4c(c3)n(C)c(=O)n4C)sc2c1	CYP2C9 inhib 98
COc1ccc(Cl)cc1NC(=O)NC1CCCCC1	none
